# Source: PubChem
# Hits are enriched below; roughly 9.2% of the tested compounds scored in any of these assays.
# FLuc modulator = qHTS profiling assay for firefly luciferase inhibitor/activator using purifed enzyme and Km concentrations of substrates (counterscreen for miR-21 project). Potency, µM (series often up to 57.5 µM), actives largely listed as inhibitors. purified FLuc, Km substrates, luminescence inhibition. Luciferin 4-monooxygenase (Photinus pyralis), P08659. 360,000 compounds, 6.9% hits; note: nearly all actives have a fitted effect of over 55% in size
# Target sequence (P08659 whole entry, looked up): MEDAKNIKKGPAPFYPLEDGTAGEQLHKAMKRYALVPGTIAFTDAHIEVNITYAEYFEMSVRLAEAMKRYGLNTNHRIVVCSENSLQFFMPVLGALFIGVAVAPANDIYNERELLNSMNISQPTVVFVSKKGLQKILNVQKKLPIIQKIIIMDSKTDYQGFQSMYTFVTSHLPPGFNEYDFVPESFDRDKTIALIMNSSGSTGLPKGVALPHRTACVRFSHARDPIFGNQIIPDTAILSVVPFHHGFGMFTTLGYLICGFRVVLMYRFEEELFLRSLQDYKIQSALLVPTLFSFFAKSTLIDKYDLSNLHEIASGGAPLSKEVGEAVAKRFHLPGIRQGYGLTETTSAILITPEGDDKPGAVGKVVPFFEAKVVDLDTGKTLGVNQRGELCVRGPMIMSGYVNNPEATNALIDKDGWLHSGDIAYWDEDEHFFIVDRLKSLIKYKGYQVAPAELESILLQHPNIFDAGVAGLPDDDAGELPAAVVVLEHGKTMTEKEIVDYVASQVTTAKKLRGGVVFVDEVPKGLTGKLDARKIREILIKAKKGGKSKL
#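 Purified P. pyralis luciferase, 10 nM final, with Km-level 10 uM D-luciferin and 10 uM ATP in 50 mM Tris acetate pH 7.5, 10 mM Mg acetate, 0.01% Tween-20, 0.05% BSA; 6-point qHTS titration about 60 µM downward; luminescence read.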
# ELG1 DNA repair = qHTS screen for small molecules that inhibit ELG1-dependent DNA repair in human embryonic kidney (HEK293T) cells expressing luciferase-tagged ELG1; HEK293T ELG1-luciferase reporter, luminescence, 16 h; DNA damage induced by 5-fluorouridine; Potency, µM (doses to about 46.1 µM), hits mostly inhibitors; 330,000 compounds, 2.3% hits; AID 504467, 2011; note: nearly all actives have a fitted effect of over 55% in size
#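 5-Fluorouridine DNA damage + compound/DMSO, 2,000 cells/well, 16 h, 37 °C/5% CO2. ONE-Glo, 30 min RT, luminescence. Readout = decrease in reporter signal.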
# NPC1 prom act = qHTS Assay for NPC1 Promoter Activators; Huh7 NPC1 promoter luciferase reporter, 24 h; Potency, µM (doses to about 9.22 µM), actives largely listed as activators; 320,000 compounds, 2.4% hits; note: nearly all actives have a fitted effect of over 60% in size
#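 Readout is luciferase luminescence, reflecting NPC1 promoter activation in stably transfected Huh7 cells after 24 h compound exposure at 37 °C in reduced-serum medium with 10% FBS.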
# Rab9 promoter act = qHTS Assay for Rab9 Promoter Activators | Huh7 Rab9 promoter-luciferase reporter, luminescence, 24 h | Potency, µM (titrated, usually from 9.22 µM), most hits filed as activators | 320,000 compounds, 2.8% hits; note: nearly all actives have a fitted effect of over 60% in size
#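 Huh7 reporter line, Rab9 promoter upstream of luciferase. Compound exposure 24 h at 37 °C in reduced-serum medium with 10% FBS. Read-out: luminescence.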
# SMN2 splice up = qHTS Assay for Enhancers of SMN2 Splice Variant Expression | Potency, µM (titrated, usually from 46.1 µM), most hits filed as activators | HEK293 SMN2-luciferase splicing reporter, luminescence, 30-36 h | 210,000 compounds, 2.8% hits; note: nearly all actives have a fitted effect of over 55% in size
#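 HEK293 cells carry an SMN2 […]–luciferase reporter in which exon 7 inclusion puts luciferase in frame. Cells were plated 10-12 h before compound addition, then incubated 30-36 h at 37C. ONE-Glo luminescence was read; sodium butyrate at 4.5 mM final served as control.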
# ELG1 genotox = qHTS screen for small molecules that induce genotoxicity in human embryonic kidney (HEK293T) cells expressing luciferase-tagged ELG1; HEK293T ELG1-luciferase reporter, luminescence, 16 h; Potency, µM (series often up to 46 µM), usual class: activators; 330,000 compounds, 1.3% hits; note: nearly all actives have a fitted effect of over 60% in size
#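 DMSO vehicle served as control against compound-treated ELG1-luciferase HEK293T cells; exposure lasted 16 hr at 37 °C and 5% CO2, followed by ONE-Glo luminescence detection after 30 min.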
# Numbers stand for hits; i = inactive; ? = inconclusive; nt = not tested or not shown; [ ] = remark or other dose. Calls come from the whole dose curve; as a rule, active = well fitted curve in the direction sought with a large enough effect; inconclusive = small, poorly fitted or top-dose-only effect, or another doubt; inactive = no such curve, though single readings can be large; an effect the other way counts as inactive or inconclusive.
SMILES,FLuc modulator,ELG1 DNA repair,NPC1 prom act,Rab9 promoter act,SMN2 splice up,ELG1 genotox
CCOC(=O)c1cccc(N/C=C/C(=O)c2ccc(OC)c(OC)c2)c1,11µM,?,0.63µM,1.6µM,i,?
NNc1nnc2c3cc(F)ccc3n(CCc3ccccc3)c2n1,i,12µM,i,i,nt,i
O=S(=O)(c1ccc2c(c1)OCCO2)N1CCC(c2nc3ccc(Cl)cc3[nH]2)CC1,i,18.4µM,i,i,nt,i
COc1ccc(S(=O)(=O)N(CCc2ccccc2)CC(=O)NCc2ccccc2)cc1OC,i,nt,nt,nt,i,nt
CS(=O)(=O)N1CCC2(CCCN(C(c3ccccc3)c3ccccc3)C2)CC1,nt,nt,nt,nt,i,nt
Cc1cccn2c1nc(=S)n2C(=O)c1ccco1,0.67µM,?,?,1.4µM,?,?
CCOc1ccc(/C=C/c2nc(C#N)c(N3CCCCC3)o2)cc1,i,nt,nt,nt,i,nt
CCC(=O)N1CCc2cc(Br)cc(S(=O)(=O)N3CCCC(C(=O)NCc4cccc(OC)c4)C3)c21 (stereo not drawn),i,nt,nt,nt,i,nt
Cc1ccc(/C=N/N=C/c2ccc(C)s2)s1,0.67µM,?,1.6µM,2.2µM,7.1µM,3.7µM
O=[N+]([O-])CC(=Nc1ccc(F)cc1)N/N=C\c1oc(O)c2ccccc12,15.1µM,i,?,i,nt,i
O=C1c2ccc3c4c(ccc(c24)C(=O)N1c1cccc(O)c1)CC3,i,i,i,i,i,i
Cc1ccc(NC(=O)Cc2nnc(SCC(=O)Nc3ccc(N4CCOCC4)cc3)n2C)cc1,12µM,i,i,i,nt,i
CCN(Cc1ccccc1)C(=O)CN1C(=O)NC(CC)(c2ccc(F)cc2)C1=O (stereo not drawn),i,i,i,i,nt,i
O=C(COC(=O)c1c2c(nc3ccccc13)CCCC2)Nc1ccc2c(c1)OCO2,?,?,i,i,i,i
CCCCC(=O)c1c(O)c2ccccc2oc1=O,?,?,i,i,i,i
Cc1ccc2[nH]c3c(c2c1)CCc1cn[nH]c1-3,11µM,i,?,?,i,i
Cc1cccc(N2CCN(C(=O)CN3C(=O)CSc4c3c(C)nn4-c3ccccc3)CC2)c1C,i,nt,nt,nt,nt,nt
COc1cccc(-c2nn(-c3ccc(C)cc3)cc2C(=O)NCC2CCCO2)c1 (stereo not drawn),9.5µM,i,i,i,nt,i
N#C/C(=C(/O)c1ccc(Br)s1)c1nc2ccccc2[nH]1,?,?,i,i,nt,i
CCCCCOc1ccc(NC(=O)Cn2c(-c3nonc3N)nc3ccccc32)cc1,i,nt,nt,nt,nt,nt
CCN1CCN(Cc2ccc(OCc3ccccc3)cc2)CC1,21µM,?,4µM,i[1.84 µM],i,10µM
c1ccc(CSc2nc3ncncc3[nH]2)cc1,17µM,i,i,i,nt,i
N#Cc1cccc(NC(=O)COC(=O)c2cc(S(=O)(=O)Nc3ccccc3Cl)ccc2O)c1,nt,?,nt,nt,nt,i
O=C(/C(=C/c1ccc(Cl)cc1)c1nc2ccccc2[nH]1)c1cccs1,?,7.31µM,i,i,i,?
COc1ccc(C(=O)N/C(=C\c2cn(C)c3ccccc23)C(=O)N2CCN(C)CC2)cc1OC,i,i,i,i,nt,i
SMILES,FLuc modulator,ELG1 DNA repair,NPC1 prom act,Rab9 promoter act,SMN2 splice up,ELG1 genotox
O=C(Nc1ccc(NC(=O)C2CC2)nc1)c1ccco1,?,?,?,?,i,?
O=C(/C=C/c1ccc(Cl)cc1Cl)NC(=S)Nc1ccc(CN2CCOCC2)cc1,i,i,i,i,i,i
COc1ccc(-c2cc(C(=O)Nc3nc4ccccc4s3)c3ccccc3n2)cc1OC,17µM,15µM,i,i,i,i
Cc1ccc(-c2ccc(/C=N/NC(N)=S)o2)cc1,6.7µM,?,?,?,nt,i
COc1ccc(CNc2nc(-c3ccco3)nn2C(=O)CC(C)C)cc1,nt,nt,nt,nt,13µM,nt
COc1ccc(OCC(=O)Nn2c(-c3ccc(C)cc3)nc3ccccc3c2=O)cc1,i,i,i,i,i,i
O=C(/C=C/c1ccc(NC(=O)c2ccccc2-c2ccccc2C(=O)O)cc1)c1ccccc1,19µM,i,i,i,nt,i
C/C(O)=C\c1nc2ccccc2oc1=O,i,i,i,i,i,i
Cc1ccc(-n2[nH]c3c4c(ccc3c2=O)C(=O)c2ccccc2C4=O)cc1,i,i,i,i,i,i
O=C(Nc1ccc2oc(-c3cc(Br)ccc3Cl)nc2c1)c1cc2ccccc2o1,i,nt,nt,nt,i,nt
CCOC(=O)c1cccc(C(=O)Nc2nc3ccc(OC)cc3s2)n1,0.48µM,?,2.2µM,1.6µM,11µM,i
O=C1Nc2cc(C(=O)N3CCN(c4ccccn4)CC3)ccc2S/C1=C\c1ccccc1,i,18µM,i,i,nt,i
Cc1ccc2nc(COc3ccccc3NC(=O)c3ccccc3F)cc(=O)n2c1,i,nt,nt,nt,nt,nt
CCOC(=O)/C(=N\Nc1ncnc2ccccc12)c1ccc(OC)cc1,5.4µM,?,3.5µM,3.2µM,nt,?
COC(=O)c1ccc(NN=Nc2ccc(C)cc2)cc1,6.75µM,?,0.794µM,1.12µM,11.2µM,?
COC(=O)c1ccccc1C(=O)N1CCCC(CCC(=O)NCc2ccc(F)c(F)c2)C1 (stereo not drawn),13.5µM,?,i,?,nt,?
Cc1ccc(C(=O)O/N=C2\CCSc3ccc(C)cc32)cc1,7.6µM,?,i,i,i,?
COc1ccc(NC(=O)c2cc(NC(=O)C3CCCCC3C(=O)O)ccc2N2CCOCC2)cc1 (stereo not drawn),i,i,i,i,nt,i
CCOC(=O)C1=C(c2ccccc2)NC(N)=NC1c1ccc(OCc2ccc(Cl)cc2)c(OC)c1 (stereo not drawn),13.5µM,i,i,i,nt,i
O=C(Nc1ccc(C(F)(F)F)cc1)c1ccccc1,?,?,2.8µM,2.5µM,nt,i
Cc1cc(NC(=O)c2cccc(Oc3ccccc3)c2)n[nH]1,6.75µM,?,2.82µM,0.891µM,?,?
CCOc1cc(N2CCOCC2)c(OCC)cc1NC(=O)COC(=O)c1ccc(Cl)nc1,nt,i,nt,nt,nt,i
CS(=O)(=O)c1[nH]nc(-c2ccccc2)c1C#N,i,i,i,i,nt,i
CCN(CC)CCN(C(=O)c1cc2c(ccc3ccccc32)oc1=O)c1nc2cc3c(cc2s1)OCCO3,i,?,i,i,nt,18µM
Cc1c(C(=O)Oc2cc(N)n(S(C)(=O)=O)n2)cccc1[N+](=O)[O-],21µM,i,i,i,i,i
Cc1ccccc1C(=O)Nc1cccc(-c2ccc3nncn3n2)c1,i,?,i,i,i,i
O=c1oc(-c2ccco2)nc2sc3c(c12)CCCC3,1.5µM,?,i,i,14µM,i
Cc1ccc(NC(=O)c2cc(=O)c3ccccc3o2)cc1S(=O)(=O)N1CCOCC1,i,23µM,i,i,nt,i
